MCF10A rereplic: induces DNA re-replication in MCF 10a normal breast cells | MCF 10A DNA re-replication, Hoechst nuclear intensity, 48 h | Potency, µM (titrated, usually from 46.1 µM), usual class: activators | 2.9% of 350,000 active | AID 624296; further: nearly all actives have a fitted effect of over 50% in size
HT1080 IDH1KD tx: kills HT-1080 cells with IDH1 knockdown. AID 686971. 2% of 360,000 active. Potency, µM (series often up to 46.1 µM), hits mostly cytotoxic. HT-1080 IDH1 knockdown viability, ATP luminescence, 48 h
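Viability of IDH1-knockdown HT-1080 fibrosarcoma cells was assessed by CellTiter-Glo after 48 h at 37 °C with titrated compound; concentration-effect curves were classified by fit quality and response size.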
HT1080-NT tox: kills 2HG-producing HT-1080-NT fibrosarcoma cells; Potency, µM (top dose mostly 46.1 µM), usual class: cytotoxic; HT-1080-NT fibrosarcoma viability, CellTiter-Glo ATP luminescence, 48 h; 1.6% of 360,000 active;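 further: NT is the 2HG producing partner of a matched IDH1 knockdown line; nearly all actives have a fitted effect of over 55% in size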
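Compounds were tested in concentration-response format on HT-1080-NT cells for 48 hours at 37 degrees C. Cell viability came from CellTiter-Glo luminescence; curves were classified by r2, response magnitude and activity.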
SW480 rereplic: inducers of DNA re-replication in SW480 colon cancer cells; SW480 DNA re-replication, Hoechst DNA content imaging, 48 h; Potency, µM (highest dose often 46.1 µM), usual class: activators; 1.8% of 340,000 active; AID 624297; further: nearly all actives have a fitted effect of over 55% in size
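Image-based read-out: total Hoechst fluorescence of nuclei (405 nm excitation, 500-530 nm emission), with hits raising the fraction of high-intensity nuclei. SW480 colon cells incubated 48 hr with compounds at 37 C.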
KB-V1 MDR tox: KB-V1 MDR subline cytotoxicity; Potency, µM (highest dose often 46.1 µM), usual class: cytotoxic; KB-V1 MDR cells viability, CellTiter-Glo, 72 h; 3.4% of 400,000 active; AID 1347076; further: nearly all actives have a fitted effect of over 60% in size
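Following 72 h at 37 degrees C with compound, KB-V1 cell viability was read by CellTiter-Glo luminescence, medium being phenol-red-free DMEM plus 10% FBS; concentration-response parameters came from normalized, curve-fitted qHTS data.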
KB-3-1 tox: KB-3-1 parental cell cytotoxicity. KB-3-1 viability, CellTiter-Glo ATP luminescence, 72 h. Potency, µM (highest dose often 46.1 µM), most hits filed as cytotoxic. 1.4% of 400,000 active. AID 1347075; further: nearly all actives have a fitted effect of over 60% in size
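Parental KB-3-1 adenocarcinoma cells in phenol-red-free DMEM with 10% FBS were pin-treated with compounds at several concentrations, incubated 72 h at 37 °C, and viability read by CellTiter-Glo luminescence; concentration-effect curves were fitted after normalization.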
A number is an active result; – = inactive; ? = inconclusive; · = no result given; [ ] = remark or other dose. Sampled rows, rich in hits. Any-hit rate of the full collection: about 8%. The call rests on the fitted dose curve; in most records, active means well fitted curve in the direction sought with a large enough effect; inconclusive means small, poorly fitted or top-dose-only effect, or another doubt; inactive means no such curve, though single readings can be large; an effect the other way counts as inactive or inconclusive.

SMILES | MCF10A rereplic | HT1080 IDH1KD tx | HT1080-NT tox | SW480 rereplic | KB-V1 MDR tox | KB-3-1 tox
C#CCOCCOCCOCCNc1nc(N2CCN(C(=O)CCCCCCCCCCNC(=O)[C@@H](CCSC)n3cc(CCO)nn3)CC2)nc(N2CCN(C(=O)CCCCCCCCCCNC(=O)[C@@H]([C@H](C)O)n3cc(C)nn3)CC2)n1 | 16µM | – | – | – | – | –
CCOc1ccccc1/C=C/c1onc(C)c1S(=O)(=O)N1CCC(C(=O)N2CCCCC2)CC1 | · | · | · | · | – | –
Cc1ccc(S(=O)(=O)N2CCN(c3cc(-c4cccs4)nc4ccccc34)CC2)cc1 | · | · | · | · | – | –
Cc1nc(-c2ccc(Cl)cc2)sc1CCNC(=O)C(=O)Nc1ccc(F)cc1F | · | · | · | · | – | –
Cc1ccc(C(=O)N/C(=C\c2cccs2)C(=O)NC2CCCCC2)cc1 | – | – | – | – | 18µM | –
CCOc1ccc(NC(=O)CN(C)C(=O)c2ccc(COc3ccccc3)cc2)cc1OCC | – | – | – | – | 9.2µM | –
CCCN(CCC)c1ccc(/C=C/c2ccc3cc(OCC)ccc3n2)cc1 | ? | – | – | 2.1µM | – | –
CN(C)C(=O)COC(=O)c1cccnc1Nc1ccccc1F | – | – | – | – | 16µM | –
CCOC(=O)c1c(C)[nH]c(C2=NNC(=Nc3ccccc3OC)SC2)c1C | – | ? | ? | ? | ? | 18µM
CC(C)C(=O)Nc1cccc(-c2nc3ncccc3o2)c1 | – | – | – | ? | – | ?
O=C(NC1CCCCCCC1)c1ccccc1O | – | – | – | – | – | –
Cc1ccc(NC(=O)CN2CCSc3ccc(S(=O)(=O)N4CCCC4)cc32)cc1C | · | · | · | · | 10µM | ?
Cc1ccc(C(=O)CSc2nnc3c4ccccc4nc(C(C)(C)C)n23)cc1 | 6.51µM | – | – | 13µM | ? | 23.1µM
CC(=O)Nc1cc(O)c2nonc2c1O | · | · | · | · | ? | 2.59µM
COc1cc2nc(SCC(=O)Nc3ccccc3C)n3nc(CCn4c(C)nc5ccccc54)nc3c2cc1OC | · | · | · | · | – | –
COCc1c(C(=O)N2CCN(Cc3ccc(C#N)cc3)CC2)oc2ccccc12 | ? | – | – | – | 13µM | ?
O=C1Nc2ccc(Br)cc2C1(O)c1ccccc1 (centres undefined) | – | – | – | – | – | –
c1cc2c(cc1-c1[nH]ncc1CN1C[C@H]3CC[C@H]1C3)OCO2 | – | – | – | 5.8µM | – | –
CCOC(=O)c1cc(S(=O)(=O)Nc2ccc(OC)c(Cl)c2)[nH]n1 | · | · | · | · | ? | –
O=C(COC(=O)c1ccc(-c2nnc(-c3ccccc3)o2)cc1)c1ccccc1 | ? | – | – | 16µM | ? | –
CCOc1ccc2nc(NS(=O)(=O)c3ccc(NC(C)=O)cc3)sc2c1 | – | – | – | – | – | –
O=C1c2cccc3cccc(c23)C(=O)N1Cc1ccccc1 | – | – | – | – | – | –
COc1ccc(S(=O)(=O)N2CCN(C)CC2)cc1 | – | – | – | ? | – | –
Cc1cc(C)n(-c2nc(NCCCN(C)C)c3c4c(sc3n2)CCCC4)n1 | ? | ? | 15µM | ? | ? | ?
Cc1ccc(-n2cc(C(=O)c3ccc(N4CCN(C)CC4)cc3)nn2)cc1Cl | 0.73µM | – | – | – | – | –
SMILES | MCF10A rereplic | HT1080 IDH1KD tx | HT1080-NT tox | SW480 rereplic | KB-V1 MDR tox | KB-3-1 tox
NCCNc1ncnc2ccc(-c3ccc4c(c3)OCO4)cc12 | · | · | · | · | – | ?
C/C(=N\NC(=O)c1cc(Cl)ccc1O)c1ccc(Br)s1 | ? | ? | – | · | 21µM | ?
COC(=O)c1ccc(C(=O)OC)c(NC(=S)N2CCC(C)CC2)c1 | – | – | – | ? | 16µM | –
CCN1CCN(Cc2ccc(NC(=O)c3cc(NC(=O)c4cncc(-c5ccc(C#N)cc5)c4)cc(OC)c3)cc2C(F)(F)F)CC1 | 10µM | ? | ? | –[9.22 µM] | – | ?
Cc1ccc(S(=O)(=O)N2CCOCC2)cc1NC(=O)CNCc1ccccc1Cl | ? | – | – | 5.2µM | – | –
C(=N\Nc1nc2ccccc2[nH]1)/c1ccc2c(c1)OCCO2 | – | ? | – | – | – | ?
CC1(c2nnc(-c3ccncc3)o2)CC(c2ccc(Cl)cc2)=NO1 (centres undefined) | 9.2µM | – | – | – | – | –
Cc1cc(/C=C2\C=Cc3ccccc32)cc(C)c1[N+](=O)[O-] | · | · | · | · | – | –
O=C(CCCN1CCC(O)(c2ccc(Br)cc2)CC1)c1ccc(F)cc1 | – | · | · | – | ? | –
CCc1ccc(N2C(=O)CS(=O)(=O)C23C(=O)N(Cc2ccccc2F)c2ccccc23)cc1 (centres undefined) | · | · | · | · | – | –
Cc1cccc(Cn2c(C)c(CNC3CCCCC3)c(C(=O)O)c2C)c1 | · | · | · | · | ? | –
COc1cc(CNC(=O)c2cnc3c(-c4cccc(C)c4)c(C)nn3c2C)cc(OC)c1OC | · | · | · | · | ? | –
CCOc1ccc2nc(NS(=O)(=O)Cc3ccccc3)sc2c1 | 0.23µM | 6.5µM | 5.8µM | ? | ? | ?
C=CC(=O)N=c1sc2ccccc2n1-c1ccccc1 | ? | 10µM | 13µM | 3.3µM | 7.3µM | 15µM
CCc1cc2cc(C)ccc2nc1SCC(=O)Nc1cc(C)on1 | – | – | – | – | 9.2µM | –
OCCNCC(O)Cn1ccc2ccccc21 (centres undefined) | ? | – | – | – | ? | –
O=C(Cn1c(=O)n(Cc2ccco2)c(=O)c2ccccc21)Nc1ccc(Cl)cc1Cl | · | · | · | · | – | –
O=C(Nc1ccc(Cn2cccn2)cc1)c1ccc(COc2cccc(Br)c2)cc1 | ? | ? | – | – | 9.2µM | 0.73µM
CCOC(=O)COc1nc2c(c(-c3ccco3)c1C#N)CCc1ccccc1-2 | – | – | – | – | – | –
COc1ccc(S(=O)(=O)N(Cc2cc3cc(C)ccc3[nH]c2=O)CC2CCCO2)cc1 (centres undefined) | – | – | – | – | 7.3µM | –
CCOc1ccc(C(=O)C2CCN(CC(=O)Nc3ccccc3N3CCOCC3)CC2)cc1 | 7.3µM | ? | ? | ? | ? | –
CCOc1ccc(NS(=O)(=O)c2ccc3[nH]cc(C(=O)N4CCCCCC4)c(=O)c3c2)cc1 | · | · | · | · | – | –

Assay outcomes: PubChem BioAssay, National Center for Advancing Translational Sciences (NCATS)
